Test results as given in PubChem BioAssay (NCI).
Compounds without any hit were thinned out: in the full panel of roughly 79,000, 15% have a hit. Calls of active or inactive are those of the source. No stated cut-off is given here; in the data, active means growth inhibition above about 70%; inactive means the rest.

What was measured:
[1] = NCI Yeast Anticancer Drug Screen. Data for the rad50 strain (AID 155);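 further: 0% = growth of vehicle-only cultures of the same strain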; conditions: S. cerevisiae rad50 strain growth inhibition; at 50.0 µM; stronger effect = higher value
Method in brief: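 Readout: growth inhibition relative to vehicle-treated cultures. Compound exposure was carried out in a genetically defined yeast strain deficient in DNA damage repair.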

[2] = NCI Yeast Anticancer Drug Screen. Data for the mec2-1 strain (AID 157); conditions: S. cerevisiae mec2-1 strain, at 50.0 µM, stronger effect = higher value
Method in brief: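 Strain: mec2-1 (DNA repair/cell cycle alteration). Compound exposure, then growth measured; inhibition expressed relative to vehicle.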

[3] = NCI Yeast Anticancer Drug Screen. Data for the sgs1 mgt1 strain (AID 161);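 further: 0% = growth of cultures given vehicle only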; conditions: S. cerevisiae sgs1 mgt1 strain, at 50.0 µM, stronger effect = higher value
Method in brief: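 Read-out: growth inhibition vs vehicle controls. Cells: mutant yeast strain deficient in DNA damage repair.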

[4] = NCI Yeast Anticancer Drug Screen. Data for the cln2 rad14 strain (AID 165);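 further: 0% = growth equal to vehicle treated cultures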; conditions: S. cerevisiae cln2 rad14 strain, at 50.0 µM, stronger effect = higher value
Method in brief: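 Compounds are applied to the cln2 rad14 yeast strain, and growth is then compared with that of vehicle-treated cultures to give inhibition.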

[5] = NCI Yeast Anticancer Drug Screen. Data for the bub3 strain (AID 167); conditions: S. cerevisiae bub3 mutant strain, at 50.0 µM, stronger effect = higher value
Method in brief: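 Readout: yeast growth inhibition, expressed relative to vehicle-only wells. The test organism is a mutant strain from a panel with lesions in DNA repair or checkpoint genes.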

[6] = NCI Yeast Anticancer Drug Screen. Data for the mlh1 rad18 strain (AID 175); conditions: S. cerevisiae mlh1 rad18 strain growth inhibition; at 50.0 µM; stronger effect = higher value
Method in brief: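 Read-out is yeast growth inhibition, calculated against vehicle-only controls. The compound was applied to a strain engineered with DNA damage repair alterations.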

Measured: growth inhibition

O=C(c1ccc(Cl)c(Cl)c1)C(CS(=O)(=O)O)CS(=O)(=O)O (tested in a mixture with another compound)
inactive: [1] -1.55% | [2] 0.4% | [3] -0.8% | [4] -4.45% | [5] -4.8% | [6] 12.3%

O=C1CC23CC(=O)CC2(C1)c1ccccc1C3=O (stereo unspecified)
inactive: [1] 11.1% | [2] -11.8% | [3] 4.65% | [4] 6.2% | [5] 3.05% | [6] 13.7%

CC(C)CN1CC(C)C(=O)NC1=O (stereo unspecified)
inactive: [1] 1.4% | [2] -3.4% | [3] -2.45% | [4] 3.85% | [5] 1% | [6] 5.4%

CN(Nc1c([N+](=O)[O-])cc([N+](=O)[O-])cc1[N+](=O)[O-])c1ccc2ccccc2c1
inactive: [1] 14.2% | [2] 7.3% | [3] 21.4% | [4] 24.2% | [5] 7.2% | [6] 8.35%

NC(CSSCC(NC(=O)CNC(=O)OCc1ccccc1)C(=O)O)C(=O)O (stereo unspecified)
inactive: [1] -13.3% | [2] -38% | [3] -11.2% | [4] -62.8% | [5] -1.05% | [6] 2%

Cc1cc(N(CCOS(C)(=O)=O)CCOS(C)(=O)=O)ccc1C=Nc1ccc(C(=O)O)c(O)c1
inactive: [3] 46% | [5] 19.2%
active: [1] 82.8% | [2] 86.8% | [4] 77.5% | [6] 88%

C=C(CO)CC(CC(=C)CCS(=O)(=O)c1ccccc1)S(=O)(=O)c1ccccc1 (stereo unspecified)
inactive: [1] 8.55% | [2] 1.75% | [3] -0.9% | [4] 8.85% | [5] 7.35% | [6] -5.75%

O=c1[nH]c(=O)n(COCc2ccccc2)c2ccccc12
inactive: [1] 5.1% | [2] -12.2% | [3] 65.2% | [4] 12.7% | [5] 37.7% | [6] -18.4%

Cc1csc2c1-n1cccc1C2=O
inactive: [1] 5.5% | [2] 1% | [3] -17.8% | [4] 12.2% | [5] -19.4% | [6] 24.3%

c1cc(CSC2=NCCN2)ccc1CSC1=NCCN1
inactive: [1] -8% | [2] 9.25% | [3] -9.2% | [4] -24.3% | [5] 8.9% | [6] -3.85%

CCC(CC)OCc1ccccc1
inactive: [1] 12.1% | [2] 9.4% | [3] 6.6% | [4] 5.5% | [5] 0.55% | [6] 1.1%

O=C(O)CCCc1ccc(O)cc1
inactive: [1] 7.1% | [2] 11.7% | [3] 8.4% | [4] 10.7% | [5] -1.15% | [6] 20.3%

CC1(CCl)Nc2ccccc2C(=O)N1c1ccccc1 (stereo unspecified)
inactive: [1] 6.65% | [2] -6.2% | [3] 16.4% | [4] 4.2% | [5] 28.4% | [6] 8.5%

COc1cccc(CCN(CCOC(N)=O)CCOC(N)=O)c1OC
inactive: [1] -10.1% | [2] -5.25% | [3] 2.9% | [4] -7.35% | [5] -4.85% | [6] -2.65%

O=C(Oc1ccc(C(=O)c2ccc(C(=O)c3ccc(OC(=O)c4cccc(Br)c4)cc3)cc2)cc1)c1cccc(Br)c1
inactive: [1] 11.2% | [2] 7.15% | [3] -10.7% | [4] -2.35% | [5] 2.65% | [6] 2.15%

COC(=O)C1C(O)C(C)C(O)OC1C(C)C(O)C(C)/C=C\C=C(/C)C(=O)Nc1c(C)c(OC(C)=O)c2c(c1O)C(=O)C(C)=C1OCOC(/C(C)=C/C(C)=O)=C12 (stereo unspecified)
inactive: [1] 14.6% | [2] 8.3% | [3] 9.8% | [4] 13.4% | [5] 14% | [6] 17.6%

N#Cc1c(N)[n+]([O-])c2c([n+]1[O-])CCCC2
inactive: [1] 11.4% | [2] 3.35% | [3] 7% | [4] -43.2% | [5] -14.8% | [6] -3.35%

O=C(NCCO)C(=O)NCCO
inactive: [1] 5.25% | [2] -13.3% | [3] 5.7% | [4] -9.35% | [5] -2.55% | [6] 17.6%

O=C(CC(c1ccccc1)N1CCCCC1)OC(c1ccccc1)c1ccc(Br)cc1 (stereo unspecified)
inactive: [1] 12.9% | [2] 4.05% | [3] 11.6% | [4] 7.95% | [5] 6.4% | [6] 2.8%

CCCCCCCC/C(C=O)=C\c1ccc(C)cc1
inactive: [1] 53% | [2] 33.8% | [3] 55% | [4] 51.7% | [5] 66% | [6] 62.6%

COc1cc2c(cc1O)C(=O)CCC(C(=O)O)=C2
inactive: [1] 14.2% | [2] -12.8% | [3] 3.65% | [4] -14.8% | [5] 2% | [6] 14.6%

Cn1c(=O)n(CCn2c(=O)n(C)c3ccccc32)c2ccccc21
inactive: [1] -1.6% | [2] 14% | [3] -3.15% | [4] 3.55% | [5] 4.5% | [6] -3.8%

CN(CCSCC(N)C(=O)O)CCSCC(N)C(=O)O (stereo unspecified)
inactive: [1] 5% | [2] 11.2% | [3] 0.7% | [4] 29.4% | [5] -58% | [6] 28.6%

Cc1ccc(S(=O)(=O)N/N=C2\CCC3(C)C(=CCC4C3CCC3(C)C(C(C)CCCC(C)C)CCC43)C2(C)C)cc1 (stereo unspecified)
inactive: [1] 0.45% | [2] -1.2% | [3] -11.2% | [4] 2.75% | [5] -7.95% | [6] -0.1%

[O-][n+]1ccncc1Cl
inactive: [1] -1.15% | [2] -0.65% | [3] -2.75% | [4] 0.55% | [5] 18.6% | [6] 7.05%

COc1ccc2nc(-c3ccc(F)cc3)cc(C(=O)O)c2c1
inactive: [1] -4.6% | [2] -14.7% | [3] 9.75% | [4] 16.9% | [5] 10.2% | [6] 17.1%

CCC(Cl)COP(=O)(CC(Cl)CC)OC(C)P(=O)(OCC(Cl)CC)OCC(Cl)CC (stereo unspecified)
active: [1] 98% | [2] 98.3% | [3] 98.7% | [4] 97.5% | [5] 97.2% | [6] 98.4%

Fc1ccccc1-c1nnc(-c2ccccc2F)o1
inactive: [1] 1.65% | [2] 8.3% | [3] 6.85% | [4] 10.8% | [5] 48.2% | [6] 1.3%

C(=C\c1ccc2ccccc2c1)/c1ccc2ccccc2c1
inactive: [1] 6.75% | [2] 25.6% | [3] 16.6% | [4] 63.5% | [5] 6.85% | [6] 31.4%

O=C(Nc1ccccc1Cl)c1ccccc1O
inactive: [1] 10.1% | [2] -8.7% | [3] -3.2% | [4] -48.6% | [5] -5% | [6] -16.4%

Clc1ccc(C2N(Cc3ccccc3)CCC3CCCCN32)cc1Cl (stereo unspecified)
inactive: [1] -10.1% | [2] -21.6% | [3] 13.7% | [4] 26.1% | [5] -10.1% | [6] -1.4%

OCC1CC2c3ccccc3C1c1ccccc12 (stereo unspecified)
inactive: [1] -12% | [2] -22.1% | [3] -12.1% | [4] -0.05% | [5] -28.4% | [6] -6.75%

O=C1CC2(CCCC2)C(=O)N1c1ccc(O)c(CN2CCCCC2)c1
inactive: [1] 7.6% | [2] -4.3% | [3] -19.6% | [4] 14.7% | [5] 6.35% | [6] 4.95%

CCCCOB1OC(c2ccccc2)(c2ccccc2)c2ccccc2C(c2ccccc2)(c2ccccc2)O1
inactive: [1] 31.1% | [2] 3.65% | [3] 27.2% | [4] 3.85% | [5] -2.1% | [6] 22.6%

CCc1cccc(C(C)CC)c1NC(=O)CC1C(=O)Nc2ccccc2S1=O (stereo unspecified)
inactive: [1] 15.2% | [2] 0.65% | [3] 7.2% | [4] 18.1% | [5] 32.5% | [6] 15.2%

O=C(NC(c1ccccc1)c1cccs1)c1cccs1 (stereo unspecified)
inactive: [1] -2.95% | [2] -4.45% | [3] 1.05% | [4] -38.4% | [5] 30.1% | [6] 3.95%

CC(=O)/C=C1\N(C)c2ccccc2C1(C)C
inactive: [1] 2.1% | [2] -12.3% | [3] -2.05% | [4] -8.55% | [5] -2.9% | [6] -10.9%

O=C(OCc1ccccc1)C1CC1 (tested in a mixture with another compound)
inactive: [1] 12.1% | [2] 14.8% | [3] 15.4% | [4] 6.1% | [5] 20.8% | [6] 25.2%

C=CCCCCOCOCCOC
inactive: [1] 13.7% | [2] 17.6% | [3] 5.8% | [4] 0.5% | [5] 0.15% | [6] -28.4%

NNC(=O)C1C2C=CC(C2)C1C(=O)NN (stereo unspecified)
inactive: [1] 7.6% | [2] -8.05% | [3] -11.7% | [4] -35% | [5] 4.15% | [6] 4.2%

CCCC(CC)=C(c1ccc(OC(C)=O)cc1)c1ccc(OC(C)=O)cc1
inactive: [1] 44.4% | [2] 24.3% | [3] 51.5% | [4] 38.9% | [5] 31% | [6] 54.7%
